MEKK2mut PB1 HTS = MEK5 binding signal on mutant MEKK2 PB1, primary screen, biochemical, multiplex bead flow cytometry, Alexa488-MEK5; Alexa488-MEK5 binding to MEKK2 mutant; percent response, % at 10 µM; 290,000 tested, 0.35% active; AID 1530, 2009; in the data active = percent response above about 24%, passing the limit was not always enough
CRFR2-BP antag = antagonists of CRF-BP/CRF-R2 complex, primary screen, cell-based, HEK293, calcium dye fluorescence, uHTS. 350,000 tested, 0.59% active. CRF-induced calcium fluorescence. inhibition, % at 11.8 µM;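 active = inhibition of the ligand-induced calcium signal above about 50% at the single tested concentration, limit read from the data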
MEKK2 WT-MEK5 = modulators of MEK5 binding to wildtype MEKK2, primary screen, biochemical, multiplex bead flow cytometry, Alexa488-MEK5 | Mitogen-activated protein kinase kinase kinase 2 (Homo sapiens), Q9Y2U5 | Alexa488-MEK5 binding to MEKK2 WT; actives lie on both sides | binding response (% of control), % at 10 µM | 290,000 tested, 1.1% active; in the data active = binding response below about 67% or above about 130%
ABCB6 inh MLPCN = ABCB6 transporter inhibitors, primary screen, K562-ABCB6 cells, flow cytometry, MLPCN library; ATP-binding cassette sub-family B member 6 (Homo sapiens), Q9NP58; K562-ABCB6 porphyrin accumulation, 1 h; hits give low values; fluorescence ratio to DMSO, % at 10 µM; 360,000 tested, 0.19% active;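 active = fluorescence ratio to DMSO below 75%, the collection mean minus 3 SD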;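 also: signal is porphyrin accumulated inside mitochondria; 100% equals median channel fluorescence of DMSO control wells; lower ratio means ABCB6 inhibition with less porphyrin fluorescence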
Target sequence (Q9NP58 whole entry, looked up): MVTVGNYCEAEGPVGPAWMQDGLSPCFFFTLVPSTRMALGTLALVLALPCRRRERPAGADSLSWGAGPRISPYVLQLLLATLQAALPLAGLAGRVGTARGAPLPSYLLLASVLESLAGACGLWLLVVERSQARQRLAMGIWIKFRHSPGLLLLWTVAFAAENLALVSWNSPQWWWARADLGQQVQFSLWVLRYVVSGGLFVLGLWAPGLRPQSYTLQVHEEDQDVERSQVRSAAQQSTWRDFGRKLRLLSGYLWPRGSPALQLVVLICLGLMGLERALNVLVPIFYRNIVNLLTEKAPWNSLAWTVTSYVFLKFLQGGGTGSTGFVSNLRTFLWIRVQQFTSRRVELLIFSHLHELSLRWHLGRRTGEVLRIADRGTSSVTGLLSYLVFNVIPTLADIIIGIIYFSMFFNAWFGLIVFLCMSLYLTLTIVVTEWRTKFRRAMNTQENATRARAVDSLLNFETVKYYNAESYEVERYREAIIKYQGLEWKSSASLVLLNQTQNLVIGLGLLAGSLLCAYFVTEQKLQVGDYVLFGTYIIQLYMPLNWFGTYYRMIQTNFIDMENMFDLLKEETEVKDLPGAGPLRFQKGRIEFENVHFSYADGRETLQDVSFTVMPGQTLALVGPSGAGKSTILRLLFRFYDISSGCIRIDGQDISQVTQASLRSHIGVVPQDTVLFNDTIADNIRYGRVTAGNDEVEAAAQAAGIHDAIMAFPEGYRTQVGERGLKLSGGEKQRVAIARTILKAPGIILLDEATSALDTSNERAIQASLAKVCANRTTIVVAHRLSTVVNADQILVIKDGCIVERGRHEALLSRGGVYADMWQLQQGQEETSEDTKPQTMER
MEKK3 PB1 HTS = modulators of MEKK3-MEK5 PB1 binding, primary screen, biochemical, wildtype MEKK3, multiplex bead flow cytometry, Alexa488-MEK5; bead-based flow cytometry, Alexa488-MEK5 binding to MEKK3; actives lie on both sides; 0 = blocked by unlabeled MEK5, 100 = vehicle; binding response (% of control), % at 10 µM; Mitogen-activated protein kinase kinase kinase 3 (Homo sapiens), Q99759; 290,000 tested, 1.4% active;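 active = binding response more than 3 SD above or below the average of its plate-row segment, actives on both sides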;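 also: Alexa488 bead fluorescence after subtracting the streptavidin-only scavenger bead signal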
CRFR2-BP ag = agonists of CRF-BP/CRF-R2 complex, primary screen, cell-based, HEK293, calcium dye fluorescence, uHTS. CRF-binding protein / CRF receptor 2 complex (human). 350,000 tested, 0.46% active. AID 588473, 2011. activation, % at 13.2 µM. calcium dye fluorescence (FLIPR); percent of saturating CRF peptide response;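 active = activation of at least 50%, plus an integration ratio under a set limit after plate pattern correction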;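 also: plate controls were neutral control wells without compound for no effect and CRF at EC100 for full effect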
An asterisk follows results filed as active; . = not tested or not shown. Only some compounds are listed: those with a hit (about 2.9% of all), similar ones and a draw of the others.

SMILES	MEKK2mut PB1 HTS	CRFR2-BP antag	MEKK2 WT-MEK5	ABCB6 inh MLPCN	MEKK3 PB1 HTS	CRFR2-BP ag
CC(C)(C)c1ccc(C(=O)CCCSC2=C(C#N)C(c3ccco3)C3=C(CCCC3=O)N2)cc1 (stereo not drawn)	-3.0	-3.0	105.0	57.0*	99.0	0.2
Cn1cc(S(=O)(=O)Nc2ccc(Br)cc2F)c(=O)n(C)c1=O	21.0	71.2*	114.0	96.0	112.0	4.0
Cc1noc(C)c1COC(=O)[C@H](C)NS(=O)(=O)c1ccc(Cl)c(Cl)c1	2.0	10.2	102.0	92.0	104.0	-2.2
O=C(C[C@@H]1C/C=C/CC[C@H](Cc2ccc(F)cc2)C(=O)OC[C@@H](Cc2ccccc2)NC1=O)N[C@H](CO)Cc1ccccc1	.	1.7	.	97.0	.	3.3
O=C1NCCCCC1NS(=O)(=O)c1cccc2ccccc12 (stereo not drawn)	2.0	69.5*	107.0	94.0	103.0	-2.3
Cc1ccccc1C(=O)NNC(=S)NC(=O)COc1ccccc1	3.0	11.3	102.0	101.0	103.0	129.1*
COc1ccccc1NS(=O)(=O)c1cccc(NC(=O)Nc2ccc(Cl)cc2)c1	15.0	-9.9	147.0*	91.0	106.0	0.1
COCCn1c(SCC(=O)Nc2cccc(C)n2)nnc1-c1ccco1	-4.0	19.4	98.0	94.0	95.0	0.6
COc1cccc(/C=C2\SC(=S)N(NS(=O)(=O)c3ccccc3)C2=O)c1OC	12.0	63.5*	111.0	99.0	113.0	-0.2
Cc1nc2ccccc2cc1C(=O)N(C)Cc1ccccc1	-2.0	-4.4	101.0	97.0	102.0	-0.4
COC(=O)c1cc(C#N)c(NCc2ccccc2)nc1C	16.0	53.8*	100.0	99.0	99.0	6.4
Cc1nn(-c2ccccc2)c(N)c1Sc1ccc([N+](=O)[O-])cc1	-1.0	57.6*	101.0	101.0	129.0	-0.6
N#Cc1c(C(F)(F)F)cc(-c2ccc(Cl)cc2)[nH]c1=O	5.0	62.6*	113.0	106.0	116.0	-0.8
CCOC(=O)CSc1ccc2ccccc2n1	-7.0	10.7	95.0	95.0	87.0	-3.3
O=C(Cn1c(=O)oc2ccccc21)N1CCN(S(=O)(=O)c2ccccc2)CC1	.	5.0	.	102.0	.	1.1
Cc1ccc(S(=O)(=O)N2c3ccccc3OCC2C(C)(C)C)cc1 (stereo not drawn)	2.0	90.3*	94.0	120.0	101.0	3.8
CCOc1ccc(NC(=O)CCC(=O)NNC(=O)c2cccc([N+](=O)[O-])c2)cc1	.	32.5	.	92.0	.	-2.7
CCS(=O)(=O)c1nn2c(N)c(/C=C3/C=CC(=O)C(OC)=C3)c(=O)nc2s1	-2.0	-70.3	100.0	97.0	99.0	33.4
O=C(Nc1ccc(Br)cc1Cl)c1ccc2c(=O)n3c(nc2c1)CCC3	.	-2.8	.	97.0	.	101.1*
O=C(O)c1ccc(C(=O)c2ccc3c(c2)C(=O)N(CC2CCCO2)C3=O)cc1 (stereo not drawn)	-3.0	18.9	99.0	95.0	97.0	-0.7
C[C@H]1CN([C@@H](C)CO)C(=O)Cc2cc(NC(=O)CCC(F)(F)F)ccc2O[C@H]1CN(C)CC1CC1	.	2.5	.	103.0	.	0.0
CN(CC(=O)Nc1ccc(F)cc1)C(=O)c1ccc(N2C(=O)CCC2=O)cc1	.	5.2	.	101.0	.	-0.8
COc1ccccc1Nc1nc(N)nc(CSC(=S)N2CC(C)CC(C)C2)n1 (stereo not drawn)	-3.0	53.0*	96.0	102.0	95.0	0.3
O=c1[nH]c(SCc2n[nH]c(=S)n2-c2ccccc2)nc2sc3c(c12)CCC3	5.0	93.1*	114.0	100.0	108.0	-1.3
Cc1ccc(NC(=O)c2ccc(S(=O)(=O)N3CCCCC3)cc2)nc1	.	9.9	.	93.0	.	0.2
SMILES	MEKK2mut PB1 HTS	CRFR2-BP antag	MEKK2 WT-MEK5	ABCB6 inh MLPCN	MEKK3 PB1 HTS	CRFR2-BP ag
CCOc1cc(C=C2C(=O)c3ccccc3C2=O)ccc1OCC(=O)Nc1ccc(C)cc1	22.0	-107.0	104.0	97.0	105.0	112.7*
O=C1c2ccccc2S(=O)(=O)N1CCCN1C(=O)c2ccccc2S1(=O)=O	.	-16.8	.	97.0	.	-1.3
CCCCCCCCOC(=O)c1c(CSC(=N)N)n(C)c2cc(Br)c(OC(C)=O)cc12	136.0*	-34.6	281.0*	101.0	105.0	-1.1
COc1ccccc1NS(=O)(=O)c1cc(C(=O)N2CCCC2)ccc1F	.	79.3*	.	91.0	.	-0.6
Cn1c(N)c(C(=O)COC(=O)CNS(=O)(=O)c2ccc(Cl)c(Cl)c2)c(=O)n(C)c1=O	-1.0	64.5*	105.0	97.0	101.0	-1.7
Clc1nnc(NC2CCCCC2)c(Cl)c1Cl	.	-3.8	.	97.0	.	-1.1
CCCS(=O)(=O)N1CCCC(C(=O)NCCCN(CC)c2cccc(C)c2)C1 (stereo not drawn)	-10.0	93.6*	95.0	107.0	88.0	2.5
Clc1ncccc1OCc1ccccc1	.	21.2	.	92.0	.	-1.7
CC(=O)c1cccc(NC(=S)NC(=O)Cc2ccc(Cl)cc2)c1	10.0	-86.9	101.0	103.0	99.0	63.1*
O=C(NC(C(=O)N/N=C/c1ccccc1)c1n[nH]c(=O)c2ccccc12)c1ccccc1 (stereo not drawn)	.	-16.8	.	98.0	.	98.2*
CC(=O)N(C1=C(N2CCOCC2)C(=O)c2ccccc2C1=O)c1ccc(C(=O)O)cc1	2.0	11.1	-1.0*	104.0	99.0	1.3
CC[N+]1(CC)CC2=Cc3c(ccc4ccccc34)C(C)C2C1 (stereo not drawn)	4.0	6.1	109.0	86.0	96.0	0.0
Cc1cc(NC(=O)c2sc(Nc3ccc(F)c(Cl)c3)nc2N)no1	-2.0	-9.8	101.0	98.0	105.0	-1.6
O=c1[nH]c(=O)n(-c2ccc(F)cc2)c2c1C(C(F)(F)F)(C(F)(F)F)N=C(c1ccc(F)cc1)N2	6.0	66.5*	114.0	88.0	106.0	29.6
CC1(C)C(=O)OC(c2cccn2-c2ccc([N+](=O)[O-])cc2)C2(CCCCC2)C1=O (stereo not drawn)	-1.0	-336.4	98.0	93.0	89.0	263.1*
COc1ccc(C(=O)OCC(=O)NCC2CCCO2)c(F)c1 (stereo not drawn)	.	-0.7	.	103.0	.	0.3
CC1C(O)=C(c2ccccc2)P(=O)(Cc2ccccc2)C1C (stereo not drawn)	.	.	.	96.0	.	.
COc1ccc(-c2csc(NC(=O)CN3C(=O)C4CC=CCC4C3=O)n2)cc1OC (stereo not drawn)	-5.0	56.7*	97.0	96.0	96.0	1.9

Screening data as filed in PubChem.
